PLK1 PBD inh: PLK1 (human) polo-box domain binding inhibition. P53350. Plk1 PBD binding of FITC phosphopeptide, fluorescence polarization. Potency, µM, for inactives: max response, negative = inhibition, usual class: inhibitors. 2.8% of 360,000 active. AID 720504; also: series mostly up to about 57 µM; nearly all actives have a fitted effect of over 65% in size
KAT2A inh: inhibitors of human GCN5L2 histone acetyltransferase | Q92830 | GCN5L2 HAT assay, ThioGlo1 CoA-SH fluorescence | Potency, µM (highest dose often 58.9 µM), without a hit: top-dose activity change, negative = inhibition, actives largely listed as inhibitors | 0.21% of 390,000 active | AID 504327
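Compounds, pin-transferred from DMSO stocks, meet 20nM GCN5L2 for 15 min before the reaction begins with H3(1-25) peptide (75uM) and acetyl-CoA (70uM). Thiol-reactive ThioGlo1 reports CoA release over 20 min at room temperature.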
ALOX12 inh: inhibitors of human 12S-lipoxygenase ALOX12; P18054; purified 12hLO, xylenol orange hydroperoxide absorbance; Potency, µM (titrated, usually from 108 µM), without a hit: at the top dose activity change, negative = inhibition, usual class: inhibitors; 1.1% of 580,000 active; AID 1671190
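Purified human 12hLO (150 nM final) in 25 mM Hepes, 0.01% Triton X-100, pH 7.0 was preincubated 15 min at room temperature with compound. Then 40 uM arachidonic acid was added, 30 min. Hydroperoxide was read by Fe-XO absorbance ratio 573/405 nm.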
VDR inh: inhibitors of human vitamin D receptor. 0.93% of 400,000 active. P11473. Potency, µM, for inactives: max response, negative = inhibition, actives largely listed as inhibitors. VDR-SRC2-3 peptide fluorescence polarization, 2 h
Target sequence (P11473 whole entry, looked up): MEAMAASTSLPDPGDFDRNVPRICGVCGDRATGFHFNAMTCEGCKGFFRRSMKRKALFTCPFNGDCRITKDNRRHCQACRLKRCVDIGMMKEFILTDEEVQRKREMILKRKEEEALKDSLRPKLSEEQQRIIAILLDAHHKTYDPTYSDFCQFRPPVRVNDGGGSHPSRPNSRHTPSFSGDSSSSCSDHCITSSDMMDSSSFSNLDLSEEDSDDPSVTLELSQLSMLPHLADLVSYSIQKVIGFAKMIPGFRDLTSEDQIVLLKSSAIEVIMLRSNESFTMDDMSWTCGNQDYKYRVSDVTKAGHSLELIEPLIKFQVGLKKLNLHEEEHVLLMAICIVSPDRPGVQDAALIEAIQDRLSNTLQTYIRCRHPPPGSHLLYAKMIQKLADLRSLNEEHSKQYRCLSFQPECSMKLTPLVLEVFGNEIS
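Signal is fluorescence polarization, reporting how far test compounds block the interaction of VDR with the SRC2-3 coregulator peptide after a 2 h room-temperature incubation.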
* hit, by the source's call; ? = inconclusive; / = no result shown; [ ] = another dose, or the depositor's remark. Compounds with a hit are over-represented: about 3% of the library has one in this group of screens. Calls follow the shape of the dose curve; as a rule, active = well fitted curve in the direction sought with a large enough effect; inconclusive = small, poorly fitted or top-dose-only effect, or another doubt; inactive = no such curve, though single readings can be large; an effect the other way counts as inactive or inconclusive. % is scaled to controls: 0 for no effect and ±100 for the full control effect; potency is read from the fitted curve at half-maximal effect.

SMILES | PLK1 PBD inh | KAT2A inh | ALOX12 inh | VDR inh
Cc1cc(Cl)ccc1NNC(=O)c1c(C)noc1C | ? | -6% | 32µM* | ?
Oc1cnc2ccccc2c1CN1CCOCC1 | -9% | -5% | -23% | -1%
CCC1CSC(Nc2ccccc2C)=N1 (stereo unspecified) | / | / | 5% | /
Cc1ccccc1-n1sc2cc(F)ccc2c1=O | 1.2µM* | 1.3µM* | ? | ?
COc1ccc(/C=N/NC(=O)CCc2n[nH]c(=O)[nH]c2=O)cc1O | -5% | -1% | 13% | -6%
CCOC(=O)c1c(C)c(-c2ccccc2)n(CC(=O)Nc2ccc(OC)cc2OC)c1C | / | / | -1% | /
CC(=O)Nc1ccccc1NC(=O)C/C(C)=N/NC(=O)c1ccccn1 | 27µM* | 2% | 0% | -24%
CC(C)(C)C1CCC(C(=O)NCCc2c[nH]c3ccccc23)CC1 (stereo unspecified) | / | / | -13% | /
CCc1c(C)sc(NC(=O)c2cc(-c3cccc(Cl)c3)on2)c1C#N | / | -13% | -18% | ?
O=C1C(Cl)=C(NCCCO)C(=O)c2ccccc21 | -9% | 1% | 0% | -10%
C/C(=N/NS(=O)(=O)c1cccc([N+](=O)[O-])c1)c1ccncc1 | 3µM* | -5% | -8% | 28µM*
Cc1ccc2c(c1)C(=O)C(=O)N2Cc1ccccc1 | -18% | -5% | -28% | 79µM*
COc1cc(/C=C/C(=O)OCC(=O)OC2CC(C)CCC2C(C)C)cc(OC)c1OC (stereo unspecified) | / | / | 34% | /
CN(C)C(=S)NC(=O)C12CC3CC(C)(CC(C)(C3)C1)C2 | -16% | -5% | 372% | 5%
Cc1cccnc1NC(=O)COc1ccc2c(=O)c(Oc3ccccc3)c(C)oc2c1 | / | / | 7% | /
COc1ccc(Cn2c(C)nc3c(c2=O)c2nc4ccccc4nc2n3Cc2ccco2)cc1 | 7.5µM* | / | ? | ?
Cc1ccc(CCNC(=O)C2CCN(S(=O)(=O)c3ccc4c(c3)CCC(=O)N4)CC2)cc1 | -4% | 2% | -4% | -18%
Cc1ccc(C=Nc2ccc(C(C)C)cc2)s1 | / | / | 7% | /
COc1c(Cl)cc(C(=O)Oc2cccc(C)c2)cc1Cl | / | / | -5% | /
CCCCCCn1c(=O)n2n(c1=O)C[C@]1(OC(=O)Nc3cccs3)CN(S(=O)(=O)c3ccc(C)cc3)C[C@]1(O)C2 | -4% | / | 35µM* | /
CCCn1nc(C(=O)NCC(c2ccccc2)N2CCCC2)ccc1=O (stereo unspecified) | / | / | 23% | /
Cc1cccc(NC(=O)C(C#N)C(=O)CCc2ccccc2)c1 (stereo unspecified) | / | / | 32µM* | /
FC(F)(F)c1ccc2c(c1)N1CCCC1CN2 (stereo unspecified) | 27µM* | -2% | -16% | 14%
CN1CCN(c2ccc(NC(=S)NC(=O)c3cccc4c(Br)cccc34)cc2)CC1 | -1% | -1% | 2% | -1%
O=C(CC1C=CCC1)N(Cc1cccs1)C1CC1 (stereo unspecified) | / | / | 37% | /
SMILES | PLK1 PBD inh | KAT2A inh | ALOX12 inh | VDR inh
Cc1ccc(-c2nc(C#N)c(NCCN3CCOCC3)o2)cc1 | / | / | 3% | /
CC1(C)CC(NC(=S)NC2CCCCC2)CC(C)(C)N1 | / | / | -62% | /
O=C(Nc1ccccc1)c1ccc(COc2ccccc2)cc1 | 30µM* | -3% | -4% | ?
CC(C)(C)C1CCc2c(sc(NC(=O)CSc3ncn[nH]3)c2C#N)C1 (stereo unspecified) | 19µM* | ? | ? | -22%
COc1cc(OC)c(NC(=O)CCNC(=O)Cn2cnc3ccccc3c2=O)cc1Cl | 13µM* | -3% | 14% | -23%
CCCC1Nc2ccc(C(=O)O)cc2C2C=CCC12 (stereo unspecified) | ? | -4% | / | -37%
CCCCN(C)C(=O)C1CCN(CC(C)c2ccccc2)CC1 (stereo unspecified) | / | / | 1µM* | /
CCn1c(C)cs/c1=N\S(=O)(=O)c1ccccc1 | -1% | 0% | 7% | -23%
Oc1ccccc1C(=S)N1CCN(C(=S)c2ccccc2O)CC1 | 24µM* | 6% | ? | -23%
COc1ccccc1-c1nccc(NCc2cccs2)n1 | / | ? | 13µM* | ?
O=C(CCc1ncc(-c2ccc(Cl)cc2Cl)o1)NCc1ccccc1 | / | / | -12% | /
S=C(NCCc1ccccc1)Nc1ccc(Sc2ccc(Br)cc2)cc1 | / | / | 35µM* | /
